A short description of assay [1]: small molecules captured by biotinylated probe aFSTL3 – biochemical, small-molecule microarray, fluorescence 635/667, stem cell growth factor project, primary screen (AID 1064).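 Note: measures binding of the biotinylated anti-FSTL3 antibody to printed compounds.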 The note with it: higher = more signal.
Assay [2] can be described thus: binders from COS7 lysate, DM2A8 probe, primary screen, torsin A project, cell lysate, small-molecule microarray, fluorescence 635/667 (AID 1065). As to conditions: higher = more signal, COS7 lysate expressing mutant human TOR1A.
Assay [3] in a line: small molecules captured by biotinylated probe aFGF2 – biochemical, small-molecule microarray, fluorescence 635/667, stem cell growth factor project, primary screen (AID 1067).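 Note: measures binding of biotinylated aFGF2 protein to printed compounds on slides; z-score merges feature fluorescence and signal-to-noise across triplicate slides.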 As to conditions: higher = more signal.
Assay [4] is described as follows: small molecules captured by biotinylated probe aFGF10 – biochemical, small-molecule microarray, fluorescence 635/667, stem cell growth factor project, primary screen (AID 1071).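 Note: score merges 667 nm spot intensity and signal to noise from triplicate slides.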 The note with it: higher = more signal.
In assay [5] the target is Neurogenic locus notch homolog protein 2 (Homo sapiens) (UniProt Q04721). The experiment in a line: small molecules binding Notch2 protein – biochemical, small-molecule microarray, 635 nm fluorescence, stem cell growth factors, primary screen (AID 1073). As to conditions: higher = more signal.
Sequence of Neurogenic locus notch homolog protein 2 (Homo sapiens) (Q04721 whole entry, looked up, canonical isoform): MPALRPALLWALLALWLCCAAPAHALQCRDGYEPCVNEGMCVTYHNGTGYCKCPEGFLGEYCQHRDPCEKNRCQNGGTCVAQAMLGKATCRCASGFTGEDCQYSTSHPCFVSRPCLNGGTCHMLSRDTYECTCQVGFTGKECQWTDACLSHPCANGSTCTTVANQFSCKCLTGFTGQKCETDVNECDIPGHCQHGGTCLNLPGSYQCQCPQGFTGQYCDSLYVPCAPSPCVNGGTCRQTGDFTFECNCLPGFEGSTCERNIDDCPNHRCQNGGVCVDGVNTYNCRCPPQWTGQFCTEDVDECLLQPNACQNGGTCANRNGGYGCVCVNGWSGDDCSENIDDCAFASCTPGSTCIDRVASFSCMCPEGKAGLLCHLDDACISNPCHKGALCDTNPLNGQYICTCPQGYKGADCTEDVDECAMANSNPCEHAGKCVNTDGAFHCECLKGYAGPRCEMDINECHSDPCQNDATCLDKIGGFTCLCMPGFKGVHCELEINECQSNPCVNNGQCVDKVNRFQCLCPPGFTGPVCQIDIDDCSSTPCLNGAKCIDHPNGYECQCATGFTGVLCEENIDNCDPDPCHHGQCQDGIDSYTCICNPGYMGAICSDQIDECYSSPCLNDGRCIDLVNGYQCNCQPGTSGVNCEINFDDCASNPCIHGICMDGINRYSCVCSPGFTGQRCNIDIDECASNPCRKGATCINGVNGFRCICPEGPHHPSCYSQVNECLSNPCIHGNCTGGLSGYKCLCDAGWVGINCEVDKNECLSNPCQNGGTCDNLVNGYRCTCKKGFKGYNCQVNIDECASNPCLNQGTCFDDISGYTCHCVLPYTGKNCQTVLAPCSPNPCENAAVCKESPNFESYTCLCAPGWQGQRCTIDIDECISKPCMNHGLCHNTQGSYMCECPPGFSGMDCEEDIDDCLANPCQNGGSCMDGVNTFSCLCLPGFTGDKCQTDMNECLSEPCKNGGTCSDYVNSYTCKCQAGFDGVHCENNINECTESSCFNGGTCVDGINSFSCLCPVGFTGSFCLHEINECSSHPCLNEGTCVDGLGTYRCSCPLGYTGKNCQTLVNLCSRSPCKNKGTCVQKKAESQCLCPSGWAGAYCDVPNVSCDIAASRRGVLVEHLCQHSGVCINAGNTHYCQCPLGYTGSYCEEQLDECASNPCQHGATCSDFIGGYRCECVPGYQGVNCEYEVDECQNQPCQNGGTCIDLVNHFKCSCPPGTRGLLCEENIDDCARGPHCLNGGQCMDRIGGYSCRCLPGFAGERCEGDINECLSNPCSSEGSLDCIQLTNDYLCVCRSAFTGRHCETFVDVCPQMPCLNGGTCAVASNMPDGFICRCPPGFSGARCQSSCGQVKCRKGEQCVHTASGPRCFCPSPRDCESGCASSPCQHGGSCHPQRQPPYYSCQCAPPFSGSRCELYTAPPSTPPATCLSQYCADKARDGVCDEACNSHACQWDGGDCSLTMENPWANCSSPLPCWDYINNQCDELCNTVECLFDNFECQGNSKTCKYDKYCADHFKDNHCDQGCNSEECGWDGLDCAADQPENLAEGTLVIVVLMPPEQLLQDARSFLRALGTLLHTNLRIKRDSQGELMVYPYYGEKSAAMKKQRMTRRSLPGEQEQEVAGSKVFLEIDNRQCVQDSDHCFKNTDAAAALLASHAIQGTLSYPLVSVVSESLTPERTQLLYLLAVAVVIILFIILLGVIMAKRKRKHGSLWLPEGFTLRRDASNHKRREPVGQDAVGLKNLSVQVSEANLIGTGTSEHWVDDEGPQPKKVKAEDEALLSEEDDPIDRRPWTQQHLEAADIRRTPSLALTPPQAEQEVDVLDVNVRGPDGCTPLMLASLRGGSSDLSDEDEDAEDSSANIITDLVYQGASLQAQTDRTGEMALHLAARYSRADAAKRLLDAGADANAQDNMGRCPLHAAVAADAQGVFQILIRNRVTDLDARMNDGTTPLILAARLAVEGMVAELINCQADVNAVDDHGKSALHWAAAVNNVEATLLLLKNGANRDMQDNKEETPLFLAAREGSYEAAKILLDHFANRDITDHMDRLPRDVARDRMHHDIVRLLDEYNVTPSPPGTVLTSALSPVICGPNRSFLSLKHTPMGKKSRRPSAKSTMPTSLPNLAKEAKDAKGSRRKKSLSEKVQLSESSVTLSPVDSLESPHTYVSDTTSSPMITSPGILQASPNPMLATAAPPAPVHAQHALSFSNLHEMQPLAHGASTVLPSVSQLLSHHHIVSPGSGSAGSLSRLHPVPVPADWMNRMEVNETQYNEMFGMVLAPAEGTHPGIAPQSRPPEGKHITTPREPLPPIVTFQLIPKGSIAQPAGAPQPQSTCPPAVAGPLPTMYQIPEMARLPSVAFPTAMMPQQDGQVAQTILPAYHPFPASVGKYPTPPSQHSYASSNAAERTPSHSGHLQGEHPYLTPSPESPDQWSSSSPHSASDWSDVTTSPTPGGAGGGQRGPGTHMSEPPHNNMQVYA
For assay [6], the target named is Pro-neuregulin-1, membrane-bound isoform (Homo sapiens) (UniProt Q02297). The experiment in a line: small molecules binding neuregulin-1 protein – biochemical, small-molecule microarray, fluorescence 635/667, psychiatric disease protein project, primary screen (AID 1075).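 Note: score combines 667 nm spot fluorescence with signal to noise.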 As to conditions: NRG1 binding, 635 nm fluorescence, higher = more signal.
Assay [7] deals with Neuregulin-1 EGF-like domain. The experiment in a line: small molecules binding NRG1 EGF domain – biochemical, small-molecule microarray, 635 nm fluorescence, primary screen (AID 1081).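 Note: binding of the protein to compounds printed on small-molecule microarray slides.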 The note with it: higher = more signal.
A short description of assay [8]: FRG1 expression reporter modulators in myotubes – cell-based, C2C12 myotubes, firefly/Renilla luciferase, luminescence, FRG1 inhibition for FSHD, primary screen (AID 1084). As to conditions: FRG1 promoter luciferase, higher = more signal, called active from +8 up or from −8 down.
The nature of assay [9]: small molecules captured by biotinylated probe aFST – biochemical, small-molecule microarray, fluorescence 635/667, stem cell growth factor project, primary screen (AID 1086).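 Note: score merges 667 nm fluorescence with signal-to-noise of each printed compound spot.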 As to conditions: higher = more signal.
The nature of assay [10]: binders of probe aHhip on microarray, primary screen, stem cell growth factor project, biochemical, small-molecule microarray, fluorescence 635/667 (AID 1087).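 Note: score merges spot fluorescence at 667nm with spot signal to noise ratio.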 The note with it: higher = more signal.
The test system of assay [11] is PRMT1 (protein arginine N-methyltransferase 1). The experiment in a line: small molecules binding arginine methyltransferase PRMT1 – biochemical, small-molecule microarray, 635 nm fluorescence, primary screen (AID 1088).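 Note: binding of Prmt1 protein to compounds spotted on small-molecule microarray slides.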 The note with it: higher = more signal.
The nature of assay [12]: growth effects on S. cerevisiae YJM789 – YJM789 clinical isolate, OD600, 24 h, basal, primary screen (AID 1089).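 Note: growth of clinical yeast isolate S. cerevisiae YJM 789 seeded 1000 cells per well; test concentration not given here.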 As to conditions: higher = more signal, called active from +8 up or from −8 down.
Assay [13] in a line: S. pombe growth modifiers, basal conditions – strain 972, OD600, 24 h, no modulator, primary screen (AID 1090).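 Note: basal condition with compound alone and no growth modifier present; test concentration not given here.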 The note with it: S. pombe 972 growth, higher = more signal, called active from +8 up or from −8 down.
Assay [14] can be described thus: budding yeast growth modifiers under rapamycin – strain BY4716, OD600, 96 h, primary screen (AID 1091). Note: test concentration not given here. The note with it: S. cerevisiae BY4716 + rapamycin, higher = more signal, called active from +8 up or from −8 down.
Assay [15] addresses Torsin-1A-interacting protein 2 (Homo sapiens) (UniProt Q8NFQ8). The experiment in a line: small molecules binding lysate-expressed LULL1 – cell lysate, human LULL1 lysate, 635/667 nm fluorescence, primary screen (AID 1092).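 Note: probe is lysate of COS7 cells overexpressing human LULL1; score merges per-feature 667 nm fluorescence with signal-to-noise.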 As to conditions: small-molecule microarray, hLULL1 lysate binding, 635 nm fluorescence; higher = more signal.
Assay [16] is described as follows: optical density change of DRC41 E. coli – strain DRC41, OD650, 24 h, E. coli filamentation project, primary screen (AID 1093).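 Note: MC1000 strain lacking acrAB efflux and sulA so SOS filamentation is blocked; test concentration not given here.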 As to conditions: E. coli DRC41 growth, higher = more signal, called active from +8 up or from −8 down.
The nature of assay [17]: probe aLefty2 binding to arrayed compounds – biochemical, biotinylated probe, 635/667 nm fluorescence, primary screen (AID 1094).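 Note: score merges spot fluorescence near 667 nm with spot signal-to-noise ratio.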 The note with it: small-molecule microarray, higher = more signal.
In assay [18] the test system is Noggin (protein binding on small-molecule microarray). The experiment in a line: small molecules binding Noggin protein – biochemical, 635/667 nm fluorescence, primary screen (AID 1095).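 Note: score merges 667 nm feature fluorescence with signal to noise over triplicate slides.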 The note with it: 635 nm fluorescence, higher = more signal.
The target in assay [19] is Neurogenic locus notch homolog protein 3 (Homo sapiens) (UniProt Q9UM47). The experiment in a line: small molecules binding NOTCH3 protein – biochemical, 635/667 nm fluorescence, primary screen (AID 1096). As to conditions: small-molecule microarray, 635 nm fluorescence, higher = more signal.
Sequence of Neurogenic locus notch homolog protein 3 (Homo sapiens) (Q9UM47 whole entry, looked up): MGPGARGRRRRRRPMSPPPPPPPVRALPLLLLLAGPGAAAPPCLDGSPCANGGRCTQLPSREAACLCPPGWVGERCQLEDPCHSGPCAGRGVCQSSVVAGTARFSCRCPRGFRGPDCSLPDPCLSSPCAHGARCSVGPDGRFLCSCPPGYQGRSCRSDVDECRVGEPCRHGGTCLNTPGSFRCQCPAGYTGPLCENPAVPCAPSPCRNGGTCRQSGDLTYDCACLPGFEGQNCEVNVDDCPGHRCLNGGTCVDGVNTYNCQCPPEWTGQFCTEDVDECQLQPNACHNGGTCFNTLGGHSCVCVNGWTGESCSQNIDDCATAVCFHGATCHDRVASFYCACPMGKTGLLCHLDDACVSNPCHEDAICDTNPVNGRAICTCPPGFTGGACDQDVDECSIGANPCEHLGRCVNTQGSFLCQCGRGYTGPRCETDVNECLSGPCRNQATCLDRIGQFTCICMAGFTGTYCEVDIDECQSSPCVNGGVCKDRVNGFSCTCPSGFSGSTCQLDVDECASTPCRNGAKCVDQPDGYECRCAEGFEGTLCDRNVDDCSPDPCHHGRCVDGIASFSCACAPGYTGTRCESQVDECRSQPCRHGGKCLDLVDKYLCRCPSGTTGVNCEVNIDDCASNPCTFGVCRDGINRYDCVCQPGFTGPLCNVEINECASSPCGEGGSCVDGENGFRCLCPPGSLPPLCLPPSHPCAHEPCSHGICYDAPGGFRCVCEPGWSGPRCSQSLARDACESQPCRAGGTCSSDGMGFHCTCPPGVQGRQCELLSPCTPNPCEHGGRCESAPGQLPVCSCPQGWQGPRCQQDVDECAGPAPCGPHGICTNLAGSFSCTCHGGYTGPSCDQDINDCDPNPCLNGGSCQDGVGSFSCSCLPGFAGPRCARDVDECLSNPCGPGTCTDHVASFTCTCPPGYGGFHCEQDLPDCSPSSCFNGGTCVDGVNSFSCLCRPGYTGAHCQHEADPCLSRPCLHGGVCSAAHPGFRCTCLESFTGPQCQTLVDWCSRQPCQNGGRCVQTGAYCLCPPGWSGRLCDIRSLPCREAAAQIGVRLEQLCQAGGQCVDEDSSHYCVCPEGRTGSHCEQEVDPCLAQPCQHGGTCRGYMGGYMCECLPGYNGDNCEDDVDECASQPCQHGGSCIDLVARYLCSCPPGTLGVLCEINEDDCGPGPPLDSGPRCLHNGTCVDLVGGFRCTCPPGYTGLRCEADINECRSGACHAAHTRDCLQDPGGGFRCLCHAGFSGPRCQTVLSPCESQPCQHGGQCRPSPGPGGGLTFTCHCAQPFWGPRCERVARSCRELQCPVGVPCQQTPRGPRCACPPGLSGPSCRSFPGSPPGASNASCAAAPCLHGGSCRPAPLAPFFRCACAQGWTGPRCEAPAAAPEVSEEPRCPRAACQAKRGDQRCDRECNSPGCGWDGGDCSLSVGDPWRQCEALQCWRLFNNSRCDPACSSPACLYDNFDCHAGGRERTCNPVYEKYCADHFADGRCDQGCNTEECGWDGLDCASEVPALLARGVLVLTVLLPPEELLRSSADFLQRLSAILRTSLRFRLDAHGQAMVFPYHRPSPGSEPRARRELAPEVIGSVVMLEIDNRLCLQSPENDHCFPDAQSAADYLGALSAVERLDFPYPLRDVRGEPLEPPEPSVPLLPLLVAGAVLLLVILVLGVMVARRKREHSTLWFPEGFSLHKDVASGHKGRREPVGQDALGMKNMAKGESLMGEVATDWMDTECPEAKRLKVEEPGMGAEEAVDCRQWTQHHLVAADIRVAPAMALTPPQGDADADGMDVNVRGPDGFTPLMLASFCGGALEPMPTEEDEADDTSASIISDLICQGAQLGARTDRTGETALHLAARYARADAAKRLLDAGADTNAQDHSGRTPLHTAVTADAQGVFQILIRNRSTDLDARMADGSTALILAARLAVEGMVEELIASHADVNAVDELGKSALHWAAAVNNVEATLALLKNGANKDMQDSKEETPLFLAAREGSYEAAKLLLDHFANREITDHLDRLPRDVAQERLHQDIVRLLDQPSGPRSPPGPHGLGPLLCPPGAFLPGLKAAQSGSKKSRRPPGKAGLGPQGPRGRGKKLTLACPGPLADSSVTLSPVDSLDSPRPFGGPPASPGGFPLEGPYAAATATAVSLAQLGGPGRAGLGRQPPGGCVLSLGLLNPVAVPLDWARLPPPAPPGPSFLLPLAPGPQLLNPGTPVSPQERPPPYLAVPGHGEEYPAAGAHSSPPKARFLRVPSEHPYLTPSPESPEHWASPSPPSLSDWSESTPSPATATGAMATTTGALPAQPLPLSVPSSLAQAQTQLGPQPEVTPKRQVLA
Assay [20] can be described thus: probe aEGFR binding to arrayed compounds – biochemical, biotinylated probe, 635/667 nm fluorescence, primary screen (AID 1097).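 Note: probe is a biotinylated anti-EGFR antibody binding compounds printed on slides; score combines fluorescence near 667 nm and signal to noise of each spot.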 The note with it: small-molecule microarray, higher = more signal.

Each structure is given as a SMILES string. The source made the active and inactive calls.

As for `C=C(CCCC)C(=O)CC[C@H](OC(=O)c1cccnc1)c1ccc(CO)o1`, the composite z-score in assay [1] was -0.426; in [2] it was 1.08; in assay [3], -0.0752; in assay [4] it was 0.797; in [5] it was 0.816; in assay [6], 0.407. Also, the composite z-score in [7] is 1.23; in [9] it was 0.606; in [10], -0.134; in [11] it was 1.55; in assay [15], 2.07; in assay [17], 0. The values for the composite z-score in [18], in assay [19] and in [20] were 1.47, 1.13 and 0.045, respectively. Besides, the z-score in assay [8] was -0.0577 (inactive); in assay [12], -0.697 (inactive); in assay [13], -0.176 (inactive); in assay [14], -0.036 (inactive); in assay [16] it was -0.0138 (inactive).

As to `O=C1c2ccccc2[C@@]2(Cc3ccccc3N(Cc3ccccc3)C2=O)[C@H](c2ccc(CO)cc2)N1Cc1ccccc1`, the composite z-score in assay [1] is 0.55; in [2], -0.0642; in assay [3] it was -0.078; in assay [4], -0.221; in [5] it was -0.476; in assay [6], -0.605. For the same molecule, the composite z-score in [7] is -0.564; in [9] it was -0.351; in assay [10] it was -0.0645; in assay [11], 0.131; in [15] it was 0.118; in assay [17], -0.0321. In addition, the composite z-score in assay [18] was -0.945; in assay [19], -1.15; in [20] it was -0.218. Besides, the z-score was 0.161 (inactive) in assay [8]; -0.82 (inactive) in assay [12]; -0.678 (inactive) in [13]; 15.9 (active) in [14]; -0.737 (inactive) in assay [16].

Take `COc1ccc(NN2C(C(O)c3cc(C(F)(F)F)cc(C(F)(F)F)c3)C=CC3C(=O)N(C4CCCCC4)C(=O)C32)cc1` (stereo not given): the composite z-score is 0.844 in [1]; 0.301 in assay [2]; 0.483 in assay [3]; 0.397 in assay [4]; 1.37 in assay [5]; 1.02 in assay [6]. Moreover, the composite z-score came out at 1.11 in assay [7]; 1.36 in assay [9]; 1.67 in [10]; 1.28 in assay [11]; 2.59 in [15]; 0.849 in [17]. The composite z-score in [18] is 0.535; in assay [19], 1.06; in assay [20], 0.705. Besides, the z-score in assay [8] was -0.68 (inactive); in assay [12], -0.0995 (inactive); in [13], 0.495 (inactive); in assay [14], 0.518 (inactive); in assay [16] it was -0.804 (inactive).

Regarding `CN(C)CCCC[C@@H]1NC(=O)[C@H]2C[C@@H](C(=O)NCc3ccc(F)cc3)[C@@H](c3ccc(O)cc3)N2C1=O`, the composite z-score is 0.0653 in [1]; 0.412 in assay [2]; -0.0904 in [3]; 0.268 in assay [4]; 0.201 in assay [5]; 0.865 in assay [6]. In addition, the composite z-score in assay [7] is 1.25; in assay [9], -0.0224; in assay [10], 0.028; in assay [11], 1.56; in [15] it was 1.42; in assay [17] it was 0.0672. Moreover, the composite z-score was 1.78 in assay [18], 0.719 in assay [19] and 0.0579 in [20]. Besides, the z-score in assay [8] is 1.07 (inactive); in [12], -0.42 (inactive); in assay [13], -1.1 (inactive); in assay [14] it was -0.462 (inactive); in assay [16], 0.539 (inactive).

On to `CC(C)(C)OC(=O)CC[C@]1(C(N)=O)N=C(c2ccc(OCCCO)cc2)O[C@H]1c1ccccc1CN=[N+]=[N-]`, for which the composite z-score in [1] was found to be 0.68; in [2], 1.13; in [3] it was 0.191; in assay [4], 0.873; in assay [5] it was 1.53; in assay [6], 2.66. The composite z-score in assay [7] was 1.47; in [9], 0.441; in assay [10], 0.0722; in assay [11], 1.15; in [15], 3.62; in assay [17], 0.314. Besides, the composite z-score in assay [18] is 0.0447; in assay [19] it was 1.08; in assay [20] it was 0.306. The z-score in assay [8] was 5.29 (inactive); in [12], 1.33 (inactive); in assay [13], 0.835 (inactive); in assay [14] it was 0.56 (inactive); in [16] it was 0.528 (inactive).

The values above are taken from PubChem BioAssay.
